# In PubChem BioAssay (NCATS):
# Several values for one entry are separate records, joined by “and”; a condition that tells them apart may be missing. Equal values may be shown once. Inconclusive results are not listed. Unmarked numbers belong to inactive results. Activity calls are given as the source filed them. The call rests on the fitted dose curve; in most records, active means well fitted curve in the direction sought with a large enough effect; inconclusive means small, poorly fitted or top-dose-only effect, or another doubt; inactive means no such curve, though single readings can be large; an effect the other way counts as inactive or inconclusive.
# What was measured:
# [1] = biological target: Cellular tumor antigen p53 (Homo sapiens) (UniProt P04637); experiment: Primary qHTS for small molecule compounds that upregulate eGFP-tagged delta133p53alpha (in N-terminal) cells. (AID 2060322); settings: NCI-H358 eGFP-delta133p53alpha fluorescence, 24 h; activation: stronger effect = higher value; further: nearly all actives have a fitted effect of over 75% in size; further: potency means the concentration at half of the fitted maximal effect;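 on activation: 0% = DMSO vehicle and 100% = reference activator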
# Procedure, shortened: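 NCI-H358 cells pre-induced 24 h with 10 ng/ml doxycycline to express N-terminal eGFP-delta133p53alpha, then dosed 24 h at 37C without doxycycline; fixed, Hoechst-stained, GFP intensity by laser scanning cytometry, normalized to DMSO (0%) and 57.5 uM 5-azacytidine (100%).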
# [2] = biological target: Aldehyde dehydrogenase, mitochondrial (Homo sapiens) (UniProt P05091); experiment: qHTS for Inhibitors of the Aldehyde Dehydrogenase Family (ALDH2) Primary screen (AID 2061308); settings: ALDH2 enzyme inhibition qHTS, 1536-well; series mostly up to 56 µM;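 further: plate controls were vehicle for no effect and reference inhibitor for full effect; nearly all actives have a fitted effect of over 55% in size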
# [3] = biological target: Retinaldehyde dehydrogenase 3 (Homo sapiens) (UniProt P47895); experiment: qHTS for Inhibitors of the Aldehyde Dehydrogenase Family (ALDH1A3) Primary screen (AID 2061315); settings: ALDH inhibition qHTS; series mostly up to 56 µM;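 further: plate controls were DMSO vehicle for no effect and reference inhibitor for full effect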
# [4] = BET inhibitor-based combinations targeting novel dependencies in MECOM-rearranged (r) AML: SET-2 cell line (AID 2202231); settings: SET-2 AML cells viability, CellTiter-Glo luminescence, 48 h; viability: stronger effect = lower value, concentration not given here; further: nearly all actives have a fitted effect of over 35% in size; further: potency means the concentration at half of the fitted maximal effect;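 on viability: plate controls were DMSO treated cells for no effect and wells without cells for full effect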
# Procedure, shortened: (§1)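 Each compound was tested at eleven concentrations on cells seeded at 500/well. After two days' incubation, ATP-based luminescence reported viability; responses relative to DMSO and blank wells yielded AUC and cell-line-centred Z-AUC.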
# [5] = BET inhibitor-based combinations targeting novel dependencies in MECOM-rearranged (r) AML: OCI-AML3 cell line (AID 2202232); settings: CellTiter-Glo luminescence, 48 h; Potency: OCI-AML3 viability; series mostly up to 46 µM; further: nearly all actives have a fitted effect of over 35% in size; further: potency means the concentration at half of the fitted maximal effect
# Procedure, shortened: as §1
# [6] = BET inhibitor-based combinations targeting novel dependencies in MECOM-rearranged (r) AML: MV-4-11 cell line (AID 2202233); settings: MV-4-11 AML viability, CellTiter-Glo luminescence, 48 h; series mostly up to 46 µM; further: nearly all actives have a fitted effect of over 45% in size; further: potency means the concentration at half of the fitted maximal effect
# Procedure, shortened: (§2)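 First, 500 cells per well were seeded; next, drugs were pinned as 11-point doses; then plates sat 48 hr in the incubator; finally CellTiter-Glo was added and luminescence read, with AUC and Z-AUC computed.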
# [7] = BET inhibitor-based combinations targeting novel dependencies in MECOM-rearranged (r) AML: HNT-34 cell line (AID 2202234); settings: HNT-34 AML viability, CellTiter-Glo luminescence, 48 h; series mostly up to 46 µM; further: nearly all actives have a fitted effect of over 35% in size; further: potency means the concentration at half of the fitted maximal effect
# Procedure, shortened: as §2
# [8] = BET inhibitor-based combinations targeting novel dependencies in MECOM-rearranged (r) AML: UCSD-AML1 cell line (AID 2202235); settings: UCSD-AML1 AML cells viability, CellTiter-Glo, 48 h; series mostly up to 46 µM; further: nearly all actives have a fitted effect of over 40% in size; further: potency means the concentration at half of the fitted maximal effect
# Procedure, shortened: as §2
# [9] = BET inhibitor-based combinations targeting novel dependencies in MECOM-rearranged (r) AML: AML-191 cell line (AID 2202236; further: nearly all actives have a fitted effect of over 35% in size; further: potency means the concentration at half of the fitted maximal effect); settings: AML-191 viability, CellTiter-Glo luminescence, 48 h; series mostly up to 46 µM
# Procedure, shortened: as §1
# [10] = BET inhibitor-based combinations targeting novel dependencies in MECOM-rearranged (r) AML: AML-194 cell line (AID 2202237; further: nearly all actives have a fitted effect of over 40% in size; further: potency means the concentration at half of the fitted maximal effect); settings: AML-194 (MECOM-r AML) viability, CellTiter-Glo, 48 h; series mostly up to 46 µM
# Procedure, shortened: as §1
# [11] = biological target: Aldehyde dehydrogenase 1A1 (Homo sapiens) (UniProt P00352); experiment: qHTS for Inhibitors of the Aldehyde Dehydrogenase Family (ALDH1A1) Confirmatory screens (AID 2061316); settings: ALDH inhibition qHTS; series mostly up to 47.3 µM; further: potency means the concentration at half of the fitted maximal effect; nearly all actives have a fitted effect of over 65% in size
# Cellular tumor antigen p53 (Homo sapiens), sequence (P04637 whole entry, looked up): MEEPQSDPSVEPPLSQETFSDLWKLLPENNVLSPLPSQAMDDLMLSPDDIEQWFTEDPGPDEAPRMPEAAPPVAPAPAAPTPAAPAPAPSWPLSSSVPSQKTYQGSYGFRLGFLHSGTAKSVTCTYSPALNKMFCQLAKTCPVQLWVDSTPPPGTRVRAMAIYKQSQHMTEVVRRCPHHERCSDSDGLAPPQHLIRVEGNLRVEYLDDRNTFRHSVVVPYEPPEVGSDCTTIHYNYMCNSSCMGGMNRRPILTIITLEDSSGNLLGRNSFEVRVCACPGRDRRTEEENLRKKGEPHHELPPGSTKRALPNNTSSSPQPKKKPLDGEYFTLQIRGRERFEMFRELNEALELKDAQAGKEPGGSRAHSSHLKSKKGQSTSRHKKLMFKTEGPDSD
SMILES,activation [1],Potency [2],Potency [3],viability [4] [%],Potency [5],Potency [6],Potency [7],Potency [8],Potency [9],Potency [4],Potency [10],Potency [11],Potency [1]
Nc1ccn(C2CO[C@H](CO)O2)c(=O)n1 (stereo partly drawn),-4.75%,inactive,inactive,113,inactive,inactive,inactive,inactive,inactive,–,–,–,–
Cc1nc(NC(=O)N2CCCC2C(N)=O)sc1-c1ccnc(C(C)(C)C(F)(F)F)c1 (stereo not drawn),-0.893%,inactive,inactive,–,2.63 µM (active),16.6 µM (active),–,–,–,20.9 µM (active),–,–,–
CNC(=O)c1cc(Oc2ccc(NC(=O)Nc3ccc(Cl)c(C(F)(F)F)c3)cc2)ccn1,4.11%,inactive,inactive,–,9.34 µM (active),0.0132 µM (active),10.5 µM (active),18.6 µM (active),14.8 µM (active),26.3 µM (active),16.6 µM (active),–,–
Cc1nc(-c2cccnc2)sc1C(=O)Nc1ccccc1-c1cn2c(CN3CCOCC3)csc2n1,17.9%,inactive,inactive,115,inactive,inactive,inactive,inactive,inactive,–,inactive,–,–
C[C@H](O)[C@H](O)[C@H]1CNc2nc(N)[nH]c(=O)c2N1,10.3%,inactive,inactive,–,–,–,–,–,–,–,–,12.7 µM (active),–
CCN(c1cc(C#CCN2CCOCC2)cc(C(=O)NCc2c(C)cc(C)[nH]c2=O)c1C)C1CCC(N(C)CCOC)CC1 (stereo not drawn),-11.7%,inactive,inactive,113,inactive,inactive,inactive,inactive,inactive,–,inactive,–,–
CC(C)n1nc(-c2ccc3oc(N)nc3c2)c2c(N)ncnc21,5.06% and 13.4%,inactive,inactive,–,0.417 µM (active),0.0372 µM (active),0.0235 µM (active),0.0118 µM (active),–,0.148 µM (active),–,–,–
c1cncc(CN2CCC(n3ncc4c(N5CCOCC5)nc(-c5ccc6[nH]ccc6c5)nc43)CC2)c1,-11.7% and 12.5%,inactive,inactive,–,7.42 µM (active),3.72 µM (active),2.95 µM (active),0.833 µM (active),–,3.72 µM (active),–,–,–
CC(=O)Nc1ccc(C(=O)Nc2ccccc2N)cc1,3% and -4.47%,inactive,inactive,–,16.6 µM (active),5.9 µM (active),11.8 µM (active),10.5 µM (active),18.6 µM (active),7.42 µM (active),–,–,–
CN(C)C/C=C/C(=O)Nc1cccc(C(=O)Nc2cccc(Nc3ncc(Cl)c(-c4c[nH]c5ccccc45)n3)c2)c1,–,inactive,inactive,–,0.166 µM (active),0.0033 µM (active),0.235 µM (active),0.209 µM (active),0.468 µM (active),1.05 µM (active),0.525 µM (active),–,0.239 µM (active)
Cn1cnc2c(F)c(Nc3ccc(Br)cc3Cl)c(C(=O)NOCCO)cc21,24.1%,inactive,inactive,95.4,0.0295 µM (active),–,–,–,–,–,–,–,–
CO[C@H]1C[C@@H]2CC[C@@H](C)[C@@](O)(O2)C(=O)C(=O)N2CCCC[C@H]2C(=O)O[C@H]([C@H](C)C[C@@H]2CC[C@@H](OP(C)(C)=O)[C@H](OC)C2)CC(=O)[C@H](C)/C=C(\C)[C@@H](O)[C@@H](OC)C(=O)[C@H](C)C[C@H](C)/C=C/C=C/C=C/1C,3%,inactive,inactive,–,23.5 µM (active),14.8 µM (active),1.48 µM (active),0.0033 µM (active),–,23.5 µM (active),–,–,–
Cc1nc(NC(=O)N2CCC[C@H]2C(N)=O)sc1-c1ccnc(C(C)(C)C(F)(F)F)c1,-25%,inactive,inactive,89,–,–,–,–,–,–,–,–,–
CCCOc1ccc(CCc2nc3cc(-c4c(C)noc4C)ccc3n2CCN2CCOCC2)cc1,-35.8%,inactive,inactive,–,16.6 µM (active),18.6 µM (active),14.8 µM (active),–,–,20.9 µM (active),–,–,–
Cc1[nH]nc(C(F)(F)F)c1Cc1sc2c(c1C(=O)N1C[C@](C)(O)CO1)c(=O)n(C)c(=O)n2C(C)C,-10.3%,inactive,inactive,110,inactive,inactive,inactive,inactive,–,–,–,–,–
CC(=O)NC(C)c1ccc(Oc2ccc(OC(C)C)cc2)cc1 (stereo not drawn),15.3%,inactive,inactive,87.6,–,–,–,–,–,–,–,–,–
CC(C)c1noc(N2CCC(COc3ccc(-c4ccc(S(C)(=O)=O)cc4)nc3)CC2)n1,-0.134% and -12.9%,inactive,inactive,–,4.68 µM (active),2.35 µM (active),inactive,inactive,–,11.8 µM (active),–,–,–
CCOc1cc2ncc(C#N)c(Nc3ccc(OCc4ccccn4)c(Cl)c3)c2cc1NC(=O)/C=C/CN(C)C,–,inactive,inactive,–,5.9 µM (active),2.09 µM (active),1.32 µM (active),3.72 µM (active),5.25 µM (active),4.68 µM (active),5.25 µM (active),–,9.28 µM (active)
CNc1nc(C)nc(N[C@H]2CCC[C@@H](C(=O)NCc3ccc(C#N)cc3C(F)(F)F)C2)n1,10%,inactive,inactive,108,inactive,16.6 µM (active),inactive,inactive,inactive,–,inactive,–,–
C#Cc1cccc(Nc2ncnc3cc(OC)c(OCCCCCCC(=O)NO)cc23)c1,–,inactive,inactive,–,1.05 µM (active),0.296 µM (active),0.934 µM (active),1.18 µM (active),1.05 µM (active),1.48 µM (active),2.09 µM (active),–,8.63 µM (active) and 5.36 µM (active) and 544 nM (active)
Cn1c2cc(S(C)=O)sc2c2cnn(Cc3cccc(N)c3)c(=O)c21 (stereo not drawn),15.5%,inactive,inactive,104,inactive,inactive,inactive,inactive,inactive,–,inactive,–,–
CN1CCN(C2CCN(C(=O)Nc3cc(Oc4ccc(NC(=O)C5(C(=O)Nc6ccc(F)cc6)CC5)c(F)c4)ccn3)CC2)CC1,–,inactive,inactive,–,23.5 µM (active),0.296 µM (active),3.72 µM (active),7.42 µM (active),18.6 µM (active),20.9 µM (active),11.8 µM (active),–,26.9 µM (active)
Cc1ccc(C(=O)Nc2cccc(C(F)(F)F)c2)cc1-c1ccc2nc(NCCN3CCOCC3)ncc2c1,–,inactive,inactive,–,0.525 µM (active),2.35 µM (active),0.0934 µM (active),3.32 µM (active),2.63 µM (active),11.8 µM (active),3.32 µM (active),–,26.9 µM (active)
CCc1ccc(C(=O)Nc2cc(CN3CCN(C)CC3)cc(C(F)(F)F)c2)cc1C#Cc1cnc2ccnn2c1,–,inactive,inactive,–,10.5 µM (active),7.42 µM (active),1.86 µM (active),9.34 µM (active),5.9 µM (active),14.8 µM (active),5.9 µM (active),–,19 µM (active)
